Results: PubChem BioAssay (NCATS)
Inconclusive results are not listed. A call without a number means that no potency is given here. The source made the active and inactive calls. Unless noted, calls come from the whole dose curve; as a rule, active = well fitted curve in the direction sought with a large enough effect; inconclusive = small, poorly fitted or top-dose-only effect, or another doubt; inactive = no such curve, though single readings can be large; an effect the other way counts as inactive or inconclusive.

Legend:
[1] = target: Alpha-galactosidase A (Homo sapiens) (UniProt P06280); assay: Counterscreen for Glucocerebrosidase Inhibitors: qHTS Assay for Human alpha-Galactosidase at pH 4.5 (AID 992)
In short: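 Quantitative HTS: compounds tested from 0.7 nM up to 77 uM against 2 nM enzyme with 80 uM 4-MU alpha-D-galactopyranoside. The 20 min room-temperature reaction is stopped with 1M NaOH/1M glycine, pH 10.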

[2] = target: alpha-glucosidase (Oryza sativa, rice) (UniProt Q653V4); assay: Counterscreen for Glucocerebrosidase Inhibitors: qHTS Assay for Rice alpha-Glucosidase at pH 5.0 (AID 997)
In short: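 Rice alpha-glucosidase (4 nM final) with 400 uM 4-methylumbelliferyl-alpha-D-glucopyranoside in citrate buffer pH 5.0, 20 min at room temperature, stopped at pH 10; fluorescence 365/440 nm, compounds 0.7 nM–77 uM, AC50 from Hill fits.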

[3] = target: Alpha-galactosidase (Coffea arabica) (UniProt Q42656); assay: Counterscreen for Glucocerebrosidase Inhibitors: qHTS Assay for Coffee Bean alpha-Galactosidase at pH 5.9 (AID 998)
In short: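 Green coffee bean enzyme (2 nM final) was incubated with compounds (0.7 nM–77 uM) and 4-methylumbelliferyl alpha-D-galactopyranoside (80 uM) in citrate buffer pH 5.9, 20 min at room temperature. High-pH stop; fluorescence 365/440 nm; AC50 from Hill fits.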

[4] = Validation of Assay for Modulators of Lamin A Splicing (AID 1459; active = well fitted curve in the direction sought with a large enough effect in the signal ratio; the % refers to the signal ratio;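 note: cells exposed to compound for two days before reading; ratio rise marks activators and ratio drop marks inhibitors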)
In short: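 Dual-reporter HeLa S3 line (lamin A-EGFP minigene, DsRed2) treated with compounds 48 hrs, 0.5% DMSO final. Endpoint: EGFP/DsRed2 total intensity ratio from laser-scanning microplate cytometry.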

[5] = qHTS Assay for Lipid Storage Modulators (AID 1519; calls by dose curve); settings: Drosophila S3 cells, BODIPY lipid droplet/cell ratio, laser cytometry, cells loaded with oleic acid; for activity change, negative = inhibition: at 57.5 µM (top of the series)
In short: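 Cells seeded at 5,000 per well were treated with compounds over a concentration series and loaded with oleic acid (400 uM, as added). Lipid droplet fluorescence (488 nm excitation, 500-530 nm channel) was read by laser-scanning cytometry and normalized to 20 uM Triacsin C.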

[6] = target: DNA repair nuclease/redox regulator APEX1 (Homo sapiens) (UniProt P27695); assay: qHTS Validation Assay for Inhibitors of the Human Apurinic/apyrimidinic Endonuclease 1 (APE1) (AID 1705; note: potency is the fitted concentration of half-maximal effect;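 for activity change, negative = inhibition: TAMRA fluorescence gain over two minutes as APE1 cuts a quenched THF abasic duplex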)
In short: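 Substrate: 50 nM final fluorophore/quencher THF-abasic duplex. Enzyme preincubated with compounds 15 min, RT. Progress derived from fluorescence difference, third minus first kinetic read.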

[7] = Counterscreen for APE1 Inhibitors: Fluorescent Dye Displacement Validation Assay (AID 1707)
In short: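 Compounds are scored by their ability to displace Thiazole Orange (250 nM) from a 50 nM TAMRA-tagged duplex bearing a tetrahydrofuran abasic site. Buffer is 50 mM Tris-HCl pH7.5, 50mM NaCl, 2 mM MgCl2, 0.01% Tween-20.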

[8] = target: Endonuclease 4 (Escherichia coli (strain K12)) (UniProt P0A6C1); assay: Counterscreen for APE1 Inhibitors: qHTS Validation Assay for Inhibitors of Endonuclease IV (AID 1708)
In short: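 2 nM enzyme was preincubated with compounds for 15 min at room temperature in 50 mM Tris-HCl pH 7.5, 50 mM NaCl, 2 mM MgCl2, 1 mM DTT, 0.01% Tween-20. 50 nM THF-abasic TAMRA/BHQ-2 duplex substrate started the reaction.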

[9] = qHTS for differential inhibitors of proliferation of Plasmodium falciparum line 7G8 (AID 1815);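 note: parasite growth measured after three days of incubation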; note: potency is the fitted concentration of half-maximal effect
[10] = qHTS for differential inhibitors of proliferation of Plasmodium falciparum line GB4 (AID 1816); settings: Potency: Plasmodium falciparum GB4 proliferation inhibition;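 note: parasite growth measured after 72 h incubation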; note: potency is the fitted concentration of half-maximal effect
[11] = qHTS for differential inhibitors of proliferation of Plasmodium falciparum line 3D7 (AID 1876); note: potency is the fitted concentration of half-maximal effect
[12] = qHTS for differential inhibitors of proliferation of Plasmodium falciparum line D10 (AID 1877);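 note: parasites grown with compound for 72 h before DNA staining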
[13] = measured here: cell count channel max response
[14] = measured here: lipid channel max response

Sequence of DNA repair nuclease/redox regulator APEX1 (Homo sapiens) (P27695 whole entry, looked up): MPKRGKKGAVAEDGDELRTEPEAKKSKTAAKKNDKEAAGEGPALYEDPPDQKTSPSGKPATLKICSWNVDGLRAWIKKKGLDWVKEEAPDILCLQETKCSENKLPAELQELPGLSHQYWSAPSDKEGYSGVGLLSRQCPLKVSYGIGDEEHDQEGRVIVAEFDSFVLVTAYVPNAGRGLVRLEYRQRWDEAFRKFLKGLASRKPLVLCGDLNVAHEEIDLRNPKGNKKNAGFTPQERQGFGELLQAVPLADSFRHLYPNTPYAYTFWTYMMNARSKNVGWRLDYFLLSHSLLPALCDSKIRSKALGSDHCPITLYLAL
Sequence of Alpha-galactosidase (Coffea arabica) (Q42656 whole entry, looked up): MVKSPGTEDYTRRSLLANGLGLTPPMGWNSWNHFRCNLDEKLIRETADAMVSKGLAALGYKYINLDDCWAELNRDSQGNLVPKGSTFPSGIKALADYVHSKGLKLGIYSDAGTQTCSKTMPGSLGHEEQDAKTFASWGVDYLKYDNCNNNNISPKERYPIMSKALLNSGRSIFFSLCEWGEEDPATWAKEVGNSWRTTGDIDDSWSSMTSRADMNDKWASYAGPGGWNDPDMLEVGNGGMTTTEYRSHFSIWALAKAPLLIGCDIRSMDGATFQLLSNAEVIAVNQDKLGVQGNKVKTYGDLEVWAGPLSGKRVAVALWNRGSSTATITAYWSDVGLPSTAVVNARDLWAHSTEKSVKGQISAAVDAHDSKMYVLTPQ
Sequence of Alpha-galactosidase A (Homo sapiens) (P06280 whole entry, looked up): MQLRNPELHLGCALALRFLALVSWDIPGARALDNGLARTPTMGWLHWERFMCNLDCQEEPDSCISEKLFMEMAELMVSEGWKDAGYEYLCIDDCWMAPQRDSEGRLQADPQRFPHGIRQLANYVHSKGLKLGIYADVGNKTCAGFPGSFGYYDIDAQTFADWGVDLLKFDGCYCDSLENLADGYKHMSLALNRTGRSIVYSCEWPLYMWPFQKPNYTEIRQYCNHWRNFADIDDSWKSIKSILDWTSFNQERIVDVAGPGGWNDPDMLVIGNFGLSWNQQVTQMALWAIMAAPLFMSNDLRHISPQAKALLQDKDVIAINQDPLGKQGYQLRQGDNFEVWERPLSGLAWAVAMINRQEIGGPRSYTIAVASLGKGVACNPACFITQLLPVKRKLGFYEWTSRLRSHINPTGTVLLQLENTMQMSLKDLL

SMILES	outcome [1]	outcome [2]	outcome [3]	outcome [4]	activity change, negative = inhibition [5]	max response [5, 13] [%]	max response [5, 14] [%]	Potency [6]	Potency [7]	Potency [8]	Potency [9]	Potency [10]	Potency [11]	Potency [12]
Cn1cnc(CCN)c1	inactive	inactive	inactive	inactive	1.27% (inactive)	34.2	35.2	inactive	inactive	inactive	inactive	inactive	inactive	inactive
C[C@@H]1O[C@H](C[N+](C)(C)C)C[C@H]1O	inactive	inactive	inactive	inactive	-2.01% (inactive)	40.6	38	inactive	inactive	inactive	inactive	inactive	inactive	inactive
C[N+]1(C)C2CCC1CC(OC(=O)C(CO)c1ccccc1)C2 (stereo unspecified)	–	–	–	inactive	-1.3% (inactive)	-18.3	-18.4	inactive	inactive	inactive	inactive	inactive	inactive	inactive
CC(C)Oc1cccnc1N(C)C1CCN(Cc2ccccc2)CC1	inactive	inactive	inactive	inactive	–	–	–	inactive	inactive	inactive	–	–	–	inactive
COc1cc(C(O)CN)ccc1O (stereo unspecified)	–	–	–	inactive	–	–	–	inactive	inactive	inactive	inactive	inactive	inactive	inactive
CC(C)NC(C)Cc1ccc(I)cc1 (stereo unspecified)	–	–	–	inactive	–	–	–	39.8 µM (active)	inactive	inactive	10 µM (active)	11.2 µM (active)	–	–
CC(=O)NCCc1c[nH]c2ccccc12	inactive	inactive	inactive	inactive	–	–	–	inactive	inactive	inactive	–	inactive	inactive	inactive
C#CCOC(=O)C1=CCCN(C)C1	inactive	inactive	inactive	inactive	6% (inactive)	13.4	20.6	inactive	inactive	–	–	–	12.6 µM (active)	–
CCCN1CCC[C@H](c2cccc(O)c2)C1	inactive	inactive	inactive	inactive	–	–	–	inactive	inactive	inactive	–	14.1 µM (active)	inactive	–
CN1C2CCC1CC(OC(=O)c1cc(Cl)cc(Cl)c1)C2 (stereo unspecified)	–	–	–	inactive	-1.85% (inactive)	-22.1	-22.4	inactive	inactive	inactive	6.31 µM (active)	12.6 µM (active)	10 µM (active)	–
NC(=O)CN1CC(O)CC1=O (stereo unspecified)	–	–	–	inactive	3.41% (inactive)	18.3	20.4	–	inactive	inactive	inactive	inactive	inactive	inactive
O=C1CCCN1CC#CCN1CCCC1	inactive	inactive	inactive	inactive	–	–	–	inactive	inactive	inactive	inactive	inactive	inactive	inactive
C[C@]12N[C@H](Cc3ccccc31)c1ccccc12	inactive	inactive	inactive	inactive	–	–	–	inactive	inactive	inactive	–	1.78 µM (active)	inactive	inactive
S=C(NC1CCCCC1)N1CCC(c2cnc[nH]2)CC1	inactive	inactive	inactive	inactive	0.457% (inactive)	8.5	6.88	inactive	inactive	–	inactive	–	11.2 µM (active)	inactive
NC1CCc2cc(O)c(O)cc2C1 (stereo unspecified)	–	–	–	inactive	-0.984% (inactive)	-18.2	-19.2	inactive	–	inactive	inactive	–	inactive	–
O=C(Cc1ccc(Cl)c(Cl)c1)N1CCCCC1CN1CCCC1 (stereo unspecified)	–	–	–	inactive	–	–	–	inactive	inactive	inactive	5.01 µM (active)	–	12.6 µM (active)	–
CC1=NN=C(c2ccc(N)cc2)c2cc3c(cc2C1)OCO3	inactive	inactive	inactive	inactive	–	–	–	inactive	inactive	inactive	10 µM (active)	–	–	–
C=CCN1CC[C@]23CCCCC2[C@H]1Cc1ccc(O)cc13 (stereo partly specified)	–	–	–	inactive	–	–	–	inactive	inactive	inactive	11.2 µM (active)	11.2 µM (active)	inactive	inactive
O=C(O)Cc1cnc[nH]1	inactive	inactive	inactive	inactive	-0.977% (inactive)	21.8	19	inactive	inactive	–	inactive	inactive	inactive	inactive
